ChEMBL document CHEMBL1157539, “Thousands of chemical starting points for antimalarial lead identification” (Nature, 2010)

Legend:
Format in all cases: functional
Plasmodium falciparum [1] = assay: GSK_TCMDC: Inhibition of Plasmodium falciparum 3D7 in whole red blood cells, using parasite LDH activity as an index of growth. Test compounds present at 2uM
Plasmodium falciparum [2] = assay: GSK_TCMDC: Inhibition of Plasmodium falciparum Dd2 in whole red blood cells, using parasite LDH activity as an index of growth. Test compounds present at 2uM
HepG2 = assay: GSK_TCMDC: Percent inhibition of human HepG2 cell line. Test compounds present at 10uM.

SMILES	Inhibition (Plasmodium falciparum [1]) [%]	Inhibition (Plasmodium falciparum [2]) [%]	Inhibition (HepG2) [%]
CN(C)C(=O)c1ccc(CN(Cc2ccc(OC(C)(C)C)cc2)Cc2ccc3c(c2)OCCO3)cc1	95	96	0
O=C(NCC1CCC(C(=O)NCc2cccc3ccccc23)CC1)c1ccc(O)c(-c2ccc(Cl)c(Cl)c2)c1 (stereo not given)	100	92	0
O=C(Nc1cccc(CN2CCCN(Cc3ccc(O)cc3)CC2)c1)c1ccc(Br)cc1.O=C(O)C(F)(F)F	94	54	19
N#Cc1ccc(N2CCN(Cc3cccc(-c4cccc(-c5nc6cc(C(F)(F)F)ccc6[nH]5)c4)c3)CC2)nc1.O=C(O)C(F)(F)F	99	50	15
COc1ccc(C2CC(=O)C3=C(C2)NC(C)=C(C(=O)OC(C)C)C3c2ccc(O)cc2)cc1OC (stereo not given)	99	98	0
COc1ccc(CCn2c(=N)c(C(=O)NC3CCCC3)cc3c(=O)n4ccccc4nc32)cc1	99	34	11
Cn1cccc1C(=O)NCC(CCNc1cc(=O)c2ccccc2[nH]1)NCc1cc(Br)cc(Br)c1 (stereo not given)	92	52	0
O=C(Nc1cccc(-c2cc(-c3c(Cl)cccc3Cl)no2)c1)c1cnc2ccccc2c1	87	34	0
CC(C)CCNC(=N)Nc1ccc(OCCCCCOc2ccc(NC(=N)NCCC(C)C)cc2)cc1	85	67	14
O=C(Nc1nc2ccc(Cl)cc2s1)c1csnn1	96	99	15
O=C(/C=C/c1ccc(Cl)c(Cl)c1)NCCCCCN1CCCN(C(=O)Nc2ccc(Cl)cc2)CC1	100	0	21
COc1ccc(COc2cc(NCCCN)nc3ccccc23)cc1	100	5	3
CCC(CC)NCc1c(O)ccc2c(CNC(CC)CC)c(O)ccc12.Cl	100	94	4
Cc1nc(-c2ccc(-c3ccc(NC(=O)Nc4ccc(I)c(OCCN(C)C)c4)cc3)c(C)c2)no1.Cl	100	92	47
CCNc1cc(C(=O)N[C@@H](Cc2ccccc2)[C@H](O)CNC2(CC)CC2)cc(N2CCCCS2(=O)=O)c1.Cl	97	94	59
CCC(=O)Nc1nnc(Cc2ccc(OC)c(OC)c2)s1	93	1	0
COc1cccc2sc(Nc3nc(-c4ccccn4)cs3)nc12	94	76	41
CCSc1ccc(C)cc1CON1C(N)=NC(N)=NC1(C)C.Cl	94	96	66
CC(C)CNCc1cccc(-c2cccc(CNc3ccc4ncccc4c3)c2)c1.O=C(O)C(F)(F)F	92	28	23
CCCCN(CCCC)CCCN(CCCN(CCCC)CCCC)c1cc(C)nc(Nc2ccc(Br)cc2)n1.O=C(O)C(=O)O	99	98	51
COc1cc2nc(N3CCC(CNC(=O)c4ccc(-c5cccc(C#N)c5)cc4)CC3)nc(N)c2cc1OC	100	100	18
CC(C)(C)c1ccc2[nH]c(-c3ccc(/C=C/C(=O)NCc4cccc(C(F)(F)F)c4)cc3)nc2c1	93	11	31
C=CCOC(=O)N1CCC(CNCc2cccc(-c3cccc(-c4nc5cc(F)ccc5[nH]4)c3)c2)C1.O=C(O)C(F)(F)F (stereo not given)	100	49	20
CN(C)c1ccc(NC2=NC(N)=NC(C)(C)N2)cc1	95	5	0
Cc1ccc(C2CCN(CCCCNC(=O)c3ccc(-c4ccc(C#N)cc4)cc3)CC2)c(O)c1	100	90	45
CCCC(=O)Nc1ccc(OCCCN(Cc2ccccc2OC(F)(F)F)c2ccc(C#N)c(C(F)(F)F)c2)cc1	94	95	0
O=S(=O)(c1cccc(Br)c1)N1CCCCC(c2ccc(C(F)(F)F)cc2)=N1	91	92	30
CCCCCCCNc1cc(C)nc2ccc(OC)cc12.Cl	100	100	30
CCCc1cn2c3c(cc(C(=O)N[C@@H](Cc4ccccc4)[C@H](O)CNC4CCOCC4)cc13)N(CC)S(=O)(=O)CC2.O=CO	97	98	2
CN(c1ccc(NC(=O)Nc2cc(C(C)(C)C)on2)cc1)c1ccnc(NCCN2CCOCC2)n1.O=C(O)C(F)(F)F	95	18	51
